This is a sample that favours compounds with a hit; in the whole collection about 2.3% have one here.
m5-HT2A agonist: mouse HTR2A agonism via beta-arrestin recruitment; P35363; CHO-K1 mHTR2A beta-arrestin complementation, luminescence; percent of 30 µM serotonin response; activation, % at 7.6 µM; actives 0.66% (n = 360,000);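 active = activation above a run cutoff, the mean activation of all tested compounds plus 3 SD, cut at about 14% in these data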;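 note: 0% = plate median of compound wells and 100% = 30 µM serotonin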
ABHD5 PLIN5 PPI: ABHD5-PLIN5 protein interaction inhibition | actives 0.78% (n = 360,000) | inhibition, % at 4 µM | Q00G26+Q8WTS1 | Split G. princeps luciferase complementation, luminescence, 4 h;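 active = inhibition above the mean inhibition across every tested compound plus 3 SD, cut at about 22% in these data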;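 note: 0% = DMSO only wells and the 100% control is not disclosed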
Target sequence (Q00G26 whole entry, looked up): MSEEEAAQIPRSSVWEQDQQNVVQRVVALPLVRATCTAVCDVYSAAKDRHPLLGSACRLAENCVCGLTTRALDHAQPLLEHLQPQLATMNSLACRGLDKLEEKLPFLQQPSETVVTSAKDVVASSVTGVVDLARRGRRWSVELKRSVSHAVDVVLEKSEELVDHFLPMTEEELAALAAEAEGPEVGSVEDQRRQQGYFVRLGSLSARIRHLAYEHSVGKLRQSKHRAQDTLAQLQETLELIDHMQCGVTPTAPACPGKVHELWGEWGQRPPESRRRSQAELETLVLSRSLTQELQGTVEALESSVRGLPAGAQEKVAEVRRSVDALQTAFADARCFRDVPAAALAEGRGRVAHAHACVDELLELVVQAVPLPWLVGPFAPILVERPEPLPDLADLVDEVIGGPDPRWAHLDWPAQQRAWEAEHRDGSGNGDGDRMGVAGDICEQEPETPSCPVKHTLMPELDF
Target sequence (Q8WTS1 whole entry, looked up): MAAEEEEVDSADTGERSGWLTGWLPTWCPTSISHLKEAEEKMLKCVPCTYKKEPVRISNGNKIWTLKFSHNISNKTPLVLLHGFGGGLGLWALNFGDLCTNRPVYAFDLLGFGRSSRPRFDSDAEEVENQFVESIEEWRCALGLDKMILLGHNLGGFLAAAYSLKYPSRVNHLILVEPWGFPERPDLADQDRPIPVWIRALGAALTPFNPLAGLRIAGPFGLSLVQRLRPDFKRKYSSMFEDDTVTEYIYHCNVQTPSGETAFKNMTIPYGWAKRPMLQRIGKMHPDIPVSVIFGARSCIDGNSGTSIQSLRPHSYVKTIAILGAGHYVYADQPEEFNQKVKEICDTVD
Granule exo inh: lytic granule exocytosis inhibition | TALL-104 LAMP-1 surface exposure, flow cytometry; cells stimulated with thapsigargin and PMA | inhibition, % at 10 µM | actives 0.66% (n = 360,000) | AID 651702;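 active = inhibition above about 55%, limit read from the data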
Beta2AR agonist: human beta-2 adrenergic receptor agonism by FAP; response, % (no concentration beside the values); AID 504454; Am2.2-beta2AR cells, FAP receptor internalization, flow cytometry; actives 0.43% (n = 340,000);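 active = response above a set limit, near 3 SD of response in nonfluorescent compounds, cut at about 42% in these data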
NTR1 ag: activates human neurotensin receptor 1 | NTR1-U2OS beta-arrestin-GFP spot imaging, agonist mode | P30989 | AID 493036 | activation, % at 20 µM | actives 0.17% (n = 330,000);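 active = activation at or above 40% of the spot to cytoplasm intensity ratio, with at least 20 cells analyzed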;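 note: 0% = DMSO without peptide and 100% = 100 nM NTR1 peptide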
OPRM1 ag: counter-screen for mouse HTR2A agonists: human mu opioid receptor agonists; activation, % at 9.3 µM; shares compounds with m5-HT2A agonist; actives 5.3% (n = 2,300); U2OS OPRM1 beta-arrestin PathHunter, luminescence; DMSO 0%, DAMGO 9.3 µM 100%;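 active = mean activation above the mean of DMSO-only wells plus 3 SD, cut at about 0.5% in these data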
m5-HT2A ag conf: mouse HTR2A agonism confirmed; shares compounds with m5-HT2A agonist; CHO-K1 PathHunter beta-arrestin recruitment, luminescence; DMSO 0%, 30 µM serotonin 100%; activation, % at 7.6 µM; actives 19% (n = 2,300); AID 624381;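 active = mean activation across triplicates above the hit threshold derived in the original primary screen, cut at about 15% in these data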
Starred values were filed as active, the others as inactive; nt = not tested or not shown.

SMILES | m5-HT2A agonist | ABHD5 PLIN5 PPI | Granule exo inh | Beta2AR agonist | NTR1 ag | OPRM1 ag | m5-HT2A ag conf
O=C(Oc1ccc[nH]c1=O)c1ccccc1 | 2 | -3 | 8 | nt | nt | nt | nt
COc1ccc2c(c1)CCCC21NC(=O)N(CC(=O)NCc2cccs2)C1=O (configuration not stated) | 19* | 5 | -8 | -8 | 5 | 0 | 1
CCCCCC1C(=O)C[C@@H]2CCN3C(=O)CCC[C@H]1[C@H]23 (some centres not stated) | 17* | 8 | -2 | 1 | 1 | -1 | -3
CCOC(=O)C1CCN(C(=O)c2cccc(C(=O)N3CCC(C(=O)OCC)CC3)c2)CC1 | 1 | 4 | -2 | 5 | -2 | nt | nt
O=C(O)C1CCCCC1C(=O)NCCc1ccccc1 (configuration not stated) | 15* | 6 | -2 | -2 | 2 | 0 | 3
C/C(=C\c1ccccc1)CN1CCN(c2ccccc2)CC1 | 19* | -7 | 0 | -7 | 4 | 0 | 41*
CCCCNS(=O)(=O)c1ccc2nc(-c3cccnc3)cc(C(=O)NCCCOC)c2c1 | 3 | 1 | 0 | -5 | 0 | nt | nt
CS(=O)(=O)N(CC(=O)Nc1ccc(F)c(F)c1)c1cccc([N+](=O)[O-])c1 | -6 | 7 | -2 | 1 | 2 | nt | nt
COc1ccccc1OCCNC(=O)c1ccc(C)o1 | 15* | 10 | 9 | 3 | 0 | -1 | 1
Cc1nc2ccc(S(=O)(=O)CCC(=O)NCc3ccc(Cl)cc3)cc2s1 | 21* | -9 | 3 | nt | nt | 0 | -1
CC(=O)NCC1COc2ccccc2O1 (configuration not stated) | 12 | -1 | -3 | 3 | -2 | nt | nt
O=C(Nc1cccnc1Cl)c1cc(-c2ccc(Br)cc2)on1 | -1 | -3 | 9 | 18 | 0 | nt | nt
COc1cccc(CNC(=O)c2cc(=O)[nH]c3ccc(S(=O)(=O)N4CCOCC4)cc23)c1 | -9 | -1 | -1 | 2 | -2 | nt | nt
Cc1ccc(S(=O)(=O)N/N=C/c2c(F)cccc2Cl)cc1 | 15* | -3 | -3 | 8 | 2 | -1 | -3
COC(=O)[C@@]12C[C@@H](CC(=O)NCc3ccc(OC)c(OC)c3)C(=O)N(Cc3ccccc3)C1=CCC(C)(C)C2 | -5 | 2 | -1 | nt | nt | nt | nt
COc1ccc(N=C2C(=Nc3ccc(OC)cc3)N(c3ccc(OC)cc3)C(=S)N2c2ccccc2)cc1 | 16* | -11 | 0 | 5 | 2 | -1 | -3
O=C(Nc1ccccc1-c1ccccc1)C12CC3CC(CC(C3)C1)C2 | -5 | -5 | -3 | -1 | 4 | nt | nt
CCCCC[C@H](O)/C=C/[C@@H]1[C@@H](C/C=C\CCCC(=O)OC)[C@@H](O)C[C@H]1O | -3 | 1 | 2 | -2 | 1 | nt | nt
CC(=O)NCC1(c2ccccc2)CCN(CC2COc3ccccc3O2)CC1 (configuration not stated) | 20* | 5 | 4 | nt | nt | 0 | 44*
O=[N+]([O-])c1cc(S(=O)(=O)NCCN2CCOCC2)ccc1Sc1nnnn1-c1ccccc1 | 3 | 13 | 1 | 5 | 2 | nt | nt
Nc1cc(Cl)nnc1Cl | 19* | 7 | 2 | -3 | -1 | -1 | -2
CCCCCCNC(=O)O[C@H]1Cn2c(=O)n(CCCCCC)c(=O)n2[C@@H]2CN(S(=O)(=O)c3ccc(C)cc3)C[C@]12O | 0 | -13 | 16 | nt | nt | nt | nt
O=C(Cc1nnc(NC(=O)c2cccc([N+](=O)[O-])c2)s1)NCc1ccccc1 | 5 | -4 | 0 | 7 | 1 | nt | nt
C=CCn1c(-c2ccc(S(=O)(=O)N3CCOCC3)cc2)csc1=Nc1ccccc1 | 0 | -3 | -8 | 10 | 1 | nt | nt
CC1CCCCN1CCCNC(=O)c1ccc2nc(N3CCCCC3)sc2c1 (configuration not stated) | 17* | 6 | -4 | -2 | 0 | -1 | -6
SMILES | m5-HT2A agonist | ABHD5 PLIN5 PPI | Granule exo inh | Beta2AR agonist | NTR1 ag | OPRM1 ag | m5-HT2A ag conf
Cc1ccc(S(=O)(=O)NCC(=O)N2CCCCC2)cc1 | 14* | -1 | -1 | 10 | 2 | -1 | -3
COc1cc(C(C2C(=O)CC(C)(C)CC2=O)C2C(=O)CC(C)(C)CC2=O)ccc1O | 3 | 11 | -2 | 0 | -2 | nt | nt
CC(C)C(=O)NC(NCC1CCCO1)C(Cl)(Cl)Cl (configuration not stated) | 17* | 3 | -3 | 10 | -1 | -1 | -2
COc1ccc(CC(=O)Nc2ccc(-c3noc(-c4ccccc4OC)n3)cc2)cc1 | 18* | -12 | -5 | -17 | 9 | 3.0* | 10
Cc1cc(OCCCCn2ccnc2)cc(C)c1Cl | -1 | 8 | -4 | -7 | 1 | nt | nt
CC(=O)C12OC1CC1C3CCC4=CC(=O)CCC4(C)C3CCC12C (configuration not stated) | 16* | 10 | 2 | 18 | 0 | -1 | -2
COc1ccc(CC(=O)N[C@@H]2c3ccccc3CC[C@H]2OCc2ccccc2)cc1 | 3 | 1 | 4 | -6 | 3 | nt | nt
CC(CCc1ccccc1)NC(=O)CN1CCc2ccccc2C1 (configuration not stated) | 25* | -1 | 2 | 3 | 0 | -1 | 60*
C#CCN1C=CC(=O)[C@@H](OC(=O)Nc2ccc(C)cc2)[C@H]1c1ccccc1Br | -10 | 0 | -2 | 6 | nt | nt | nt
COc1ccccc1N1CCN(C(=O)COc2ccc(S(=O)(=O)NC(C)C)cc2)CC1 | 15* | -5 | 3 | -3 | 0 | -1 | -2
CC(=O)N1CCN(C(=S)NC(=O)c2ccc(S(=O)(=O)N3CCOCC3)cc2)CC1 | 16* | 0 | 0 | 4 | -1 | -1 | -3
Cc1cc2c(=O)[nH]c(N)nc2[nH]1 | 16* | 3 | 5 | nt | nt | 0 | 1
C[C@H](O)[C@@H]1C(=O)N2CCc3ccc(N4CCN(C)CC4)cc3[C@@H]2C[C@@H]1N(C)C(=O)c1ccco1 | -2 | 2 | -6 | nt | nt | nt | nt
Cc1cccc(CCNS(=O)(=O)c2cc3c(cc2C)NC(=O)CO3)c1 | 21* | 2 | -2 | 3 | 0 | -1 | -4
O=C(NCc1ccco1)/C(=C/c1ccccc1F)NC(=O)c1ccccc1 | 4 | 6 | -3 | 13 | 0 | nt | nt
Cc1cccc(C(=O)Nc2ccc(N3CCN(S(C)(=O)=O)CC3)cc2)c1 | 5 | 1 | -2 | 6 | 0 | nt | nt

Source: PubChem
